Test results from PubChem BioAssay (NCI).
Several values for one entry are separate records, joined by “and”; a condition that tells them apart may be missing. Equal values may be shown once. Compounds without any hit were thinned out: in the full panel of roughly 79,000, 15% have a hit. Values without a mark were called inactive. Activity calls are given as the source filed them. Cut-off read from the data, not from the text of the source: active = growth inhibition above about 70%; inactive = the rest.

Experiments:
[1] = NCI Yeast Anticancer Drug Screen. Data for the rad50 strain (AID 155);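 note: 0% = growth of vehicle-only cultures of the same strain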; details: S. cerevisiae rad50 strain growth inhibition, active compounds read high
Summary of the method: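 Vehicle-treated cultures provide the reference for the growth inhibition reported for compound-exposed, repair-deficient yeast.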

[2] = NCI Yeast Anticancer Drug Screen. Data for the mec2-1 strain (AID 157); details: S. cerevisiae mec2-1 strain, active compounds read high
Summary of the method: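 Mutant yeast (mec2-1) grown with compound; growth inhibition relative to vehicle control reported.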

[3] = NCI Yeast Anticancer Drug Screen. Data for the sgs1 mgt1 strain (AID 161);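 note: 0% = growth of cultures given vehicle only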; details: S. cerevisiae sgs1 mgt1 strain, active compounds read high
Summary of the method: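 This yeast growth screen uses a strain with defined DNA-repair lesions; compound-treated growth is compared with vehicle-treated growth.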

[4] = NCI Yeast Anticancer Drug Screen. Data for the cln2 rad14 strain (AID 165);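 note: 0% = growth equal to vehicle treated cultures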; details: S. cerevisiae cln2 rad14 strain, active compounds read high
Summary of the method: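 Readout is yeast growth inhibition versus vehicle-treated controls, using a strain with cln2 and rad14 alterations exposed to compound.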

[5] = NCI Yeast Anticancer Drug Screen. Data for the bub3 strain (AID 167); details: S. cerevisiae bub3 mutant strain, active compounds read high
Summary of the method: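 Mutant yeast screening strain plus compound; vehicle-treated cultures serve as the 0% inhibition reference.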

[6] = NCI Yeast Anticancer Drug Screen. Data for the mlh1 rad18 strain (AID 175); details: S. cerevisiae mlh1 rad18 strain growth inhibition, active compounds read high
Summary of the method: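 Genetically defined yeast (DNA repair-deficient) exposed to compounds; growth inhibition determined relative to vehicle.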

[7] = at 5.0 µM (retest, dose inferred, filed as 0.5)
[8] = at 50.0 µM (retest, dose inferred, filed as 5.0)

SMILES: CCC1(O)CC(OC2CC(N(C)C)C(OC3CC4OC5CC(=O)C(C)OC5OC4C(C)O3)C(C)O2)c2c(cc3c(c2O)C(=O)c2c(O)ccc(O)c2C3=O)C1C(=O)OC (centres undefined)
- growth inhibition [1, 7]: 88% (active) and 93% (active)
- growth inhibition [1, 8]: 97% (active) and 98% (active)
- growth inhibition ([1]; at 50.0 µM): 89.9% (active) and 87.5% (active) and 91.9% (active)
- growth inhibition [2, 7]: 71% (active) and 96% (active) and 95% (active)
- growth inhibition [2, 8]: 98% (active)
- growth inhibition ([2]; at 50.0 µM): 90% (active) and 89.7% (active) and 92% (active)
- growth inhibition [3, 7]: 89% (active) and 79% (active) and 93% (active)
- growth inhibition [3, 8]: 98% (active) and 97% (active)
- growth inhibition ([3]; at 50.0 µM): 91% (active) and 90% (active)
- growth inhibition [4, 7]: 73% (active) and 85% (active) and 86% (active)
- growth inhibition [4, 8]: 96% (active) and 97% (active)
- growth inhibition ([4]; at 50.0 µM): 88% (active) and 87.9% (active) and 91.4% (active)
- growth inhibition [5, 7]: 93% (active) and 92% (active)
- growth inhibition [5, 8]: 98% (active) and 97% (active)
- growth inhibition ([5]; at 50.0 µM): 88.6% (active) and 87.2% (active) and 84.8% (active)
- growth inhibition [6, 7]: 92% (active) and 96% (active) and 94% (active)
- growth inhibition [6, 8]: 97% (active) and 96% (active) and 98% (active)
- growth inhibition ([6]; at 50.0 µM): 89.8% (active) and 86% (active) and 89.9% (active)

SMILES: C/C(=N\N=C(\[Se])N1CCN(c2ccccn2)CC1)c1ccccn1
- growth inhibition [1, 7]: -2%
- growth inhibition [1, 8]: 88% (active)
- growth inhibition ([1]; at 50.0 µM): 70.3% (active)
- growth inhibition [2, 7]: -1%
- growth inhibition [2, 8]: 98% (active)
- growth inhibition ([2]; at 50.0 µM): 70%
- growth inhibition [3, 7]: 5%
- growth inhibition [3, 8]: 95% (active)
- growth inhibition ([3]; at 50.0 µM): 82% (active)
- growth inhibition [4, 7]: -9%
- growth inhibition [4, 8]: 83% (active)
- growth inhibition ([4]; at 50.0 µM): 9.4%
- growth inhibition [5, 7]: 9%
- growth inhibition [5, 8]: 96% (active)
- growth inhibition ([5]; at 50.0 µM): 93.2% (active)
- growth inhibition [6, 7]: 59%
- growth inhibition [6, 8]: 93% (active)
- growth inhibition ([6]; at 50.0 µM): 78.2% (active)

SMILES: O=C(O)CN(CCN(CC(=O)O)CC(=O)O)CC(=O)O
- growth inhibition [1, 7]: 8%
- growth inhibition [1, 8]: 69%
- growth inhibition ([1]; at 50.0 µM): 27.9% and 13.8% and 43.4%
- growth inhibition [2, 7]: 14%
- growth inhibition [2, 8]: 70% (active)
- growth inhibition ([2]; at 50.0 µM): 42.2% and 20% and 30.6%
- growth inhibition [3, 7]: 11%
- growth inhibition [3, 8]: 74% (active)
- growth inhibition ([3]; at 50.0 µM): 65.8% and 26.2% and 57.2%
- growth inhibition [4, 7]: -3%
- growth inhibition [4, 8]: 49%
- growth inhibition ([4]; at 50.0 µM): -14.9% and -22.5% and 17.4%
- growth inhibition [5, 7]: 10%
- growth inhibition [5, 8]: 66%
- growth inhibition ([5]; at 50.0 µM): 60.7% and 38% and 53.3%
- growth inhibition [6, 7]: 6%
- growth inhibition [6, 8]: 70% (active)
- growth inhibition ([6]; at 50.0 µM): 44.4% and 24.2% and 46.9%

SMILES: CCCCC1CCCCCCc2[nH]c(/C=C3\N=C(c4ccc[nH]4)C=C3OC)cc21 (centres undefined)
- growth inhibition [1, 7]: 24%
- growth inhibition [1, 8]: 91% (active)
- growth inhibition ([1]; at 50.0 µM): 82.3% (active)
- growth inhibition [2, 7]: 23%
- growth inhibition [2, 8]: 93% (active)
- growth inhibition ([2]; at 50.0 µM): 86.5% (active)
- growth inhibition [3, 7]: 45%
- growth inhibition [3, 8]: 93% (active)
- growth inhibition ([3]; at 50.0 µM): 84.8% (active)
- growth inhibition [4, 7]: 39%
- growth inhibition [4, 8]: 94% (active)
- growth inhibition ([4]; at 50.0 µM): 81.2% (active)
- growth inhibition [5, 7]: 29%
- growth inhibition [5, 8]: 93% (active)
- growth inhibition ([5]; at 50.0 µM): 81.9% (active)
- growth inhibition [6, 7]: 34%
- growth inhibition [6, 8]: 90% (active)
- growth inhibition ([6]; at 50.0 µM): 80.5% (active)

SMILES: O=C(N/N=C/c1cc(Cl)cc(Cl)c1[O-])c1ccccc1O.O=C(N/N=C/c1cc(Cl)cc(Cl)c1[O-])c1ccccc1O.[Mn+2]
- growth inhibition [1, 7]: 57%
- growth inhibition [1, 8]: 90% (active)
- growth inhibition ([1]; at 50.0 µM): 66.8%
- growth inhibition [2, 7]: 88% (active)
- growth inhibition [2, 8]: 87% (active)
- growth inhibition ([2]; at 50.0 µM): 91.3% (active)
- growth inhibition [3, 7]: 68%
- growth inhibition [3, 8]: 88% (active)
- growth inhibition ([3]; at 50.0 µM): 47.1%
- growth inhibition [4, 7]: 77% (active)
- growth inhibition [4, 8]: 72% (active)
- growth inhibition ([4]; at 50.0 µM): 85% (active)
- growth inhibition [5, 7]: 89% (active)
- growth inhibition [5, 8]: 80% (active)
- growth inhibition ([5]; at 50.0 µM): 90.8% (active)
- growth inhibition [6, 7]: 56%
- growth inhibition [6, 8]: 87% (active)
- growth inhibition ([6]; at 50.0 µM): 68.2%

SMILES: CCCC[CH2][Pb]([CH2]CCCC)([CH2]CCCC)[O]C(C)=O
- growth inhibition [1, 7]: 99% (active)
- growth inhibition [1, 8]: 96% (active)
- growth inhibition ([1]; at 50.0 µM): 99% (active)
- growth inhibition [2, 7]: 99% (active)
- growth inhibition [2, 8]: 98% (active)
- growth inhibition ([2]; at 50.0 µM): 99.2% (active)
- growth inhibition [3, 7]: 100% (active)
- growth inhibition [3, 8]: 99% (active)
- growth inhibition ([3]; at 50.0 µM): 98.8% (active)
- growth inhibition [4, 7]: 99% (active)
- growth inhibition [4, 8]: 95% (active)
- growth inhibition ([4]; at 50.0 µM): 98% (active)
- growth inhibition [5, 7]: 100% (active)
- growth inhibition [5, 8]: 97% (active)
- growth inhibition ([5]; at 50.0 µM): 98% (active)
- growth inhibition [6, 7]: 99% (active)
- growth inhibition [6, 8]: 93% (active)
- growth inhibition ([6]; at 50.0 µM): 98.5% (active)

SMILES: O=[N+]([O-])[O][Tl]([c]1ccccc1)[c]1ccccc1
- growth inhibition [1, 7]: -4%
- growth inhibition [1, 8]: 41%
- growth inhibition ([1]; at 50.0 µM): 15.3%
- growth inhibition [2, 7]: -4%
- growth inhibition [2, 8]: 54%
- growth inhibition ([2]; at 50.0 µM): 21.4%
- growth inhibition [3, 7]: -4%
- growth inhibition [3, 8]: 56%
- growth inhibition ([3]; at 50.0 µM): 49.5%
- growth inhibition [4, 7]: -4%
- growth inhibition [4, 8]: 57%
- growth inhibition ([4]; at 50.0 µM): 20.4%
- growth inhibition [5, 7]: -3%
- growth inhibition [5, 8]: 75% (active)
- growth inhibition ([5]; at 50.0 µM): 51.8%
- growth inhibition [6, 7]: -3%
- growth inhibition [6, 8]: 41%
- growth inhibition ([6]; at 50.0 µM): 8.3%

SMILES: Cc1cccc2cc3ccccc3c[n+]12
- growth inhibition [1, 7]: 5%
- growth inhibition [1, 8]: 63%
- growth inhibition ([1]; at 50.0 µM): 89.9% (active)
- growth inhibition [2, 7]: 6%
- growth inhibition [2, 8]: 49%
- growth inhibition ([2]; at 50.0 µM): 84% (active)
- growth inhibition [3, 7]: -12%
- growth inhibition [3, 8]: 79% (active)
- growth inhibition ([3]; at 50.0 µM): 97.3% (active)
- growth inhibition [4, 7]: 2%
- growth inhibition [4, 8]: 73% (active)
- growth inhibition ([4]; at 50.0 µM): 62.2%
- growth inhibition [5, 7]: -1%
- growth inhibition [5, 8]: 57%
- growth inhibition ([5]; at 50.0 µM): 54.2%
- growth inhibition [6, 7]: 14%
- growth inhibition [6, 8]: 89% (active)
- growth inhibition ([6]; at 50.0 µM): 91% (active)
